Data: PubChem BioAssay AID588405 (Sanford-Burnham Center for Chemical Genomics, 2011)
Hit rate of the full screen: of about 360,000 compounds, about 6,200 (1.7%) were called active.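 How the source made its calls: active means inhibition of at least 50% at 20 µM; inactive means the rest.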 The full list was thinned out, with actives kept by preference.

assay: inhibition of PEG-3 promoter activity – cell-based, HeLa, luciferase luminescence, primary screen (AID 588405); conditions: HeLa PEG-Prom luciferase reporter, overnight, at 20 µM, stronger effect = higher value

Row | Compound | inhibition
1 | Fc1ccc(-c2ccc(NCCN3CCOCC3)nn2)cc1 | -96.4% (inactive)
2 | Cc1nc2c(-c3ccccc3)c(C)[nH]n2c(=O)c1Cl | 13.1% (inactive)
3 | COc1ccc(S(=O)(=O)N2C[C@H]3CON(C)[C@H]3C[C@H]2c2cccc(Br)c2)cc1 | 6.82% (inactive)
4 | COc1ccccc1-n1nnnc1S(=O)(=O)Cc1ccc(Cl)cc1 | 108% (active)
5 | Cc1cc(C)c2nc3nc(C)cc(C)c3c(N)c2c1 | 59.9% (active)
6 | O=C(CCN1C(=O)[C@@H]2Cc3ccccc3CN2C1=O)NCc1ccccc1 | 4.93% (inactive)
7 | Cc1cccc(NC(=O)c2ccc([N+](=O)[O-])o2)c1 | 65.2% (active)
8 | O=C(C1=C(O)C(=O)N(CCOCCO)C1c1ccccn1)c1cccs1 (centres undefined) | -2.88% (inactive)
9 | Cc1ccsc1C(=O)OCC(=O)NCCc1ccccc1 | -156% (inactive)
10 | NC(=O)COC(=O)c1cc(S(=O)(=O)N2CCN(c3ccccc3)CC2)ccc1Cl | -0.58% (inactive)
11 | Cc1cc2c(cc1C)N1C(=O)c3cc4ccccc4cc3NC(=O)C1C(=O)N2 (centres undefined) | 9.54% (inactive)
12 | COc1ccccc1NC(=O)Nc1nc(CC(=O)Nc2ccccc2F)cs1 | 4.34% (inactive)
13 | CC1(C(=O)NS(=O)(=O)c2ccccc2)CCN1C(=O)Cc1ccc(-c2ccccc2)cc1 (centres undefined) | -4.22% (inactive)
14 | CC(=O)c1ccc(Nc2nc(C(N)c3ccccc3)cs2)cc1 (centres undefined) | -58.5% (inactive)
15 | COc1ccc2c(c1)c(=Cc1ccc(N(C)C)cc1)c1cc(-c3ccccc3)[n+](C)n12 | 104% (active)
16 | Cc1ccc(-c2nc3ccc(Br)cn3c2Cc2ccccc2C(F)(F)F)cc1 | -138% (inactive)
17 | CSCCC(NS(=O)(=O)c1ccc2c(c1)oc(=O)n2C)C(=O)NC1CCCc2ccccc21 (centres undefined) | 3.82% (inactive)
18 | Cc1ccc(C(=O)NCC(=O)O)s1 | 13.7% (inactive)
19 | CCOC(=O)Nc1ccc2c(c1)N(C(=O)CCN1CCN(CCO)CC1)c1ccccc1CC2 | 3.85% (inactive)
20 | Cc1ccc2nc(-c3ccncc3)cc(C(=O)Nc3ccncc3)c2c1 | 70.2% (active)
21 | COc1cccc(CN2CCC(C(=O)NC(c3ccc4c(c3)OCO4)c3ccccn3)CC2)c1 (centres undefined) | -0.88% (inactive)
22 | COc1ccc(N2C(=O)NC(NS(=O)(=O)c3ccc(Cl)cc3)(C(F)(F)F)C2=O)cc1 (centres undefined) | 10.8% (inactive)
23 | CC1C(C)N(C(=O)CCl)c2ccccc2N1C(=O)CCl (centres undefined) | 99.2% (active)
24 | CC(C)(C)CC(=O)Nc1nnc(SCC(=O)NCc2cccs2)s1 | 9.91% (inactive)
